Assay outcomes deposited in PubChem BioAssay by National Center for Advancing Translational Sciences (NCATS).
Most compounds without a hit are left out; they make up all but 5.9% or so of the library.
GLP1R inv ag: qHTS of GLP-1 Receptor Inverse Agonists (Inhibition Mode); HEK293 GLP-1R CRE-luciferase, luminescence, 24 h; GLP-1R form is constitutively active; Potency, µM (highest dose often 38.3 µM), for inactives: top-dose activity change, negative = inhibition, usual class: inhibitors; actives 1.6% (n = 410,000); note: % is set by controls: 0 for no effect and ±100 for the full control effect; nearly all actives have a fitted effect of over 55% in size
Target sequence (P43220 whole entry, looked up): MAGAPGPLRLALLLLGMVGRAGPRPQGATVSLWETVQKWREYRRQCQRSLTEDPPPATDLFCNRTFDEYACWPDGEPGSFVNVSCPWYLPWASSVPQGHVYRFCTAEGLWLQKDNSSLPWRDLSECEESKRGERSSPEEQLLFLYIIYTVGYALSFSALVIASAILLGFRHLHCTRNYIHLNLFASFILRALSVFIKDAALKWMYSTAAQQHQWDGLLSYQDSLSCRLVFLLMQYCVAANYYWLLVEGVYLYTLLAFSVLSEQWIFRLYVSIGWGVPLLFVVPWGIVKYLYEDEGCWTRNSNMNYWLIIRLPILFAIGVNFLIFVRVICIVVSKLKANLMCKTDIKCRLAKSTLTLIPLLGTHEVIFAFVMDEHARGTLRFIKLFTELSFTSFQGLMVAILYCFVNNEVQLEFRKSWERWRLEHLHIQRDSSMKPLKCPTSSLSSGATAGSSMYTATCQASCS
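GLP-1R inverse agonism mode: basal reporter luminescence in engineered HEK293 cells measured after one day of compound exposure at 37 deg C, with a 12 min room-temperature detection step.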
GLP1R cytotox: qHTS of GLP-1 Receptor Inverse Agonists: Cytotox Screen; Potency, µM (doses to about 38.3 µM), without a hit: top-dose activity change, negative = inhibition, hits mostly inhibitors; actives 0.13% (n = 410,000); HEK293 cAMP-luciferase reporter cells, luminescence, 24 h;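 note: loss of luciferase light is scored as toxicity; % is set by controls: 0 for no effect and ±100 for the full control effect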
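Quantitative HTS format, 1536 wells, 200 cells/uL seeded. Compounds: 23 nL, 24 h, 37 °C. Detection: luciferase reagent, luminescence at 12 min RT; decreased signal taken as cytotoxic.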
GLP-1R agonist: qHTS of GLP-1 Receptor Agonists. Glucagon-like peptide 1 receptor (Homo sapiens), P43220. HEK293 GLP-1R CRE-luciferase, luminescence, 4-6 h; cells express a hypersensitive GLP-1R form. Potency, µM (series often up to 45.6 µM), for inactives: at the top dose activation, actives largely listed as activators. actives 0.007% (n = 380,000); note: % of control where 0% means no effect
VP16 counter: VP16 counterscreen qHTS for inhibitors of ROR gamma transcriptional activity; Drosophila S2 Gal4-VP16 UAS-luciferase, luminescence, 20 h; Potency, µM (doses to about 53.6 µM), inactives show top-dose activity, negative = inhibition, hits mostly inhibitors; actives 3.5% (n = 310,000);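 note: Gal4-VP16 expression switched on by copper sulfate through the metallothionein promoter; % is set by controls: 0 for no effect and ±100 for the full control effect; nearly all actives have a fitted effect of over 50% in size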
RORg inh: qHTS for inhibitors of ROR gamma transcriptional activity | Nuclear receptor ROR-gamma (Mus musculus), P51450 | Drosophila S2 Gal4-RORgamma UAS-luciferase reporter, 20 h | Potency, µM (highest dose often 53.6 µM), inactives show at the highest dose activity change, negative = inhibition, actives largely listed as inhibitors | actives 5.4% (n = 310,000) | AID 2551, 2010; note: % is set by controls: 0 for no effect and ±100 for the full control effect; nearly all actives have a fitted effect of over 60% in size
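In this cell-based reporter format, copper sulfate (700 uM final) drives Gal4–ROR gamma fusion expression from a metallothionein promoter in Drosophila Schneider cells; compounds preincubated 1 hr, reporter read after 20 hr at ambient temperature.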
* marks the source's active call; other numbers are inactive results; ? = inconclusive; nt = not tested or not shown; [ ] = another dose, or the depositor's remark. Calls come from the whole dose curve; as a rule, active = well fitted curve in the direction sought with a large enough effect; inconclusive = small, poorly fitted or top-dose-only effect, or another doubt; inactive = no such curve, though single readings can be large; an effect the other way counts as inactive or inconclusive. Potency is the fitted concentration of half-maximal effect.

SMILES	GLP1R inv ag	GLP1R cytotox	GLP-1R agonist	VP16 counter	RORg inh
COC(=O)C1=C(c2ccc(OCc3ccccc3)cc2)C[C@@H]2CC[C@H]1N2C(=O)NCc1ccccc1OC	13µM*	4%	5%	nt	nt
CCCCC(=O)N/N=C/c1c(O)n(Cc2ccco2)c(=O)[nH]c1=O	-1%	-10%	-14%	-28%	?
CCCCCn1c(=O)c(C(=O)NCc2ccncc2)c(O)c2ccccc21	0%	-5%	2%	4.5µM*	3.5µM*
CCC(=O)c1cn(Cc2ccccc2C#N)c2ccccc12	10µM*	-15%	6%	0%	-31%
COc1cccc(CN(C)C[C@@H]2OCc3ccccc3-c3c(n(C)c4ccccc34)C(=O)N([C@@H](C)CO)C[C@H]2C)c1	10µM*	?	-3%	nt	nt
CCC(=NCCO)c1c(O)n(C2CCCCC2)c(=O)[nH]c1=O	10%	-10%	0%	-1%	9%
CC1=C(O)C(=O)[C@H]2O[C@@H]2C1=O	nt	nt	nt	8.9µM*	2.8µM*
O=c1[nH]c(=S)n(C2CC2)c(O)c1/C=N/Nc1ccccc1	?	-11%[1.53 µM]	2%	1%	13%
C=CCn1c(-c2ccc([N+](=O)[O-])cc2)n[nH]c1=S	18%	-4%	-4%	?	11µM*
Cc1ccc(NC(=O)N2CCN(c3cc(-c4noc(C)n4)ccc3C)CC2)c(F)c1	?	-11%	-2%	nt	nt
CC(C)=CCCC1(C)C=Cc2c(O)c3c(c(CC=C(C)C)c2O1)OC12C(CC4CC1C(C)(C)OC2(C/C=C(/C)C(=O)O)C4O)C3=O (stereo unspecified)	nt	nt	nt	-30%	-9%
O=C(c1ccccc1)c1nn(-c2ccc(Cl)cc2)c(=O)cc1C(F)(F)F	4µM*	?	30%	?	?
N#CC(C#N)=NNc1ccc2cn[nH]c2c1	?	?	-12%	nt	nt
CC(C)COP(=O)(OCC(C)C)C(Nc1ccccc1)c1ccccc1 (stereo unspecified)	11µM*	?	5%	-6%	1%
CC(C)Oc1cc(-n2c(=S)[nH]c3ccccc3c2=O)c(Cl)cc1Cl	?	?	-19%	5µM*	2.8µM*
COc1cccc(/C=C/c2nc(C#N)c(NC3CCCCC3)o2)c1	-14%	156%	nt	nt	nt
O=C(CSC1c2ccccc2-c2ccccc21)N/N=C/c1ccc(C(=O)O)cc1	3%	-9%	1%	-2%	-35%
O=C(CCOc1cccc(Br)c1)Nc1ccc(F)c(S(=O)(=O)N2CCOCC2)c1	10µM*	?	7%	nt	nt
C[C@@H]1CN([C@H](C)CO)S(=O)(=O)c2ccc(C#CC3CCCC3)cc2O[C@H]1CN(C)C(=O)Cc1ccccc1	?	?	-2%	nt	nt
ClC[C@H]1CO1 (tested in a mixture with another compound)	nt	nt	0%	nt	nt
Cc1cccc(N2C(=O)NC(=O)/C(=C\c3cc(C)n(-c4sc5c(c4C#N)CCCC5)c3C)C2=O)c1C	3.5µM*	-6%	8%	4%	29%
COc1cc(/C=C2\SC(=S)N(Nc3ncc(C(F)(F)F)cc3Cl)C2=O)ccc1O	10µM*	?	4%	-30%	19%
CN1C2CCC1CC(OC(=O)c1ccc(Cl)cc1)C2 (stereo unspecified)	?	84%	-8%	-5%	-4%
O=C(NC(c1ccc(-c2ccccc2)cc1)c1cnccn1)C1CCN(Cc2ccc(Oc3ccccc3)cc2)CC1 (stereo unspecified)	4µM*	?	1%	nt	nt
C[C@@H]1O[C@H](O[C@@H]2CC[C@@]3(C=O)[C@H]4CC[C@@]5(C)[C@@H](C6=CC(=O)OC6)CC[C@@]5(O)[C@@H]4CC[C@]3(O)C2)C[C@H](O)[C@@H]1O	nt	nt	nt	-11%[17 µM]	-7%[16.9 µM]
O=C(Nc1ccc(Cl)c(C(F)(F)F)c1)[C@@H]1CC=C[C@@H]2CCN(Cc3ccccc3)C(=O)[C@@H]21	?	1%	-1%	nt	nt
Cc1nc(C(=O)O)nn1-c1ccc([N+](=O)[O-])cc1	8%	-1%	2%	?	15%
Cc1ccc(CN2C3CCCC2CC(NC(=S)NCc2ccccc2)C3)cc1 (stereo unspecified)	?	-21%	8%	18µM*	2.8µM*
O=c1c2cc(Br)ccc2[nH]c(=S)n1-c1ccccc1	0%[7.66 µM]	10%[7.66 µM]	0%	-8%	-1%
